High-throughput results as filed in PubChem BioAssay.
HIV RNase H inh-1: blocks HIV-1 RNase H cleavage of RNA/DNA duplex. RT-RNase H RNA/DNA duplex cleavage, fluorescence. AID 565. inhibition, % at 10 µM. 65,000 compounds, 1.9% hits. P04585; in the data active means inhibition above about 50%
RmlCD inh mix: inhibitors of RmlC and RmlD coupled enzymes | RmlC/RmlD coupled enzyme inhibition, 384-well mixture HTS | inhibition, % at 5.5 µM | 110,000 compounds, 0.39% hits | AID 1532; in the data active means inhibition above about 30%, passing the limit was not always enough
HIV RNase H inh-2: confirmation of HIV-1 reverse transcriptase RNase H inhibitors | inhibition, % at 10 µM | AID 651 | Recombinant RT RNase H, fluorescent RNA/DNA duplex cleavage | shares compounds with HIV RNase H inh-1 | 1,000 compounds, 39% hits; in the data active means inhibition above about 48%
A number is an active result; i = inactive; ? = inconclusive; nt = no result given. The sample as a whole holds a higher share of hits than the screen did.

SMILES	HIV RNase H inh-1	RmlCD inh mix	HIV RNase H inh-2
CCOC(=O)c1c(C)n(-c2ccc(C)cc2)c2c(C(C(C)=O)C(=O)O)c(Br)c(O)c(O)c12 (stereo not given)	nt	i	nt
O=C(COC(=O)c1cc(S(=O)(=O)N2CCCCC2)ccc1N1CCOCC1)NC1CCCCC1	i	i	nt
NC(=O)/C(=N\OC(=O)c1ccco1)c1nc(-c2ccc(Br)cc2)cs1	nt	i	nt
Cc1nc(NC(=O)CSc2ccccc2N)sc1C	i	i	nt
CC1=C(C(=O)OCc2ccccc2)C(c2ccc3c(c2)OCO3)NC(=O)N1CCCC(=O)O (stereo not given)	nt	i	nt
CC(C)CCNC(=O)c1cc(-c2ccco2)nc2ccccc12	nt	i	nt
COc1ccc2c(c1)S/C(=C\C(=O)c1ccncc1)N2C	67	i	i
COc1ccc([C@@H]2C[C@H](c3ccccc3)Oc3cc(C)cc(C)c32)cc1	nt	i	nt
Cc1ccc(-c2nnc3sc(-c4ccc5c(c4)OCCO5)nn23)cc1	i	nt	nt
Cc1cc(C)c(C)c(S(=O)(=O)NCC(=O)N2CCCC2)c1C	i	i	nt
O=C(NCC(=O)N(c1ccc(F)cc1)C(C(=O)NCC1CCCO1)c1ccccc1)c1ccco1 (stereo not given)	57	i	i
CCC1(C)Cc2ccccc2-c2nc(NCCO)n(-c3ccccc3)c(=O)c21 (stereo not given)	i	i	nt
C#CCCOC(=O)N1C2=NC(C(=O)OC)=C(C(=O)OC)[C@@H]3N(C)c4ccccc4[C@]23C[C@H]1CO	nt	i	nt
CCOC(=O)c1sc(NC(=O)C(CC)Sc2nnc3c4ccccc4n(CC)c3n2)nc1C (stereo not given)	i	nt	nt
CC(=O)c1sc(NC(=O)CN2C(=O)CCC2=O)nc1C	i	i	nt
Cc1ccc(SCc2cn3c(C)csc3n2)cc1	i	i	nt
Cc1c(NC(=O)Oc2ccccc2)sc(=S)n1C	59	i	i
COc1cc(-c2nn3c(C4CCCCC4)nnc3s2)cc(OC)c1OC	75	i	i
COc1cccc(CNc2cc(CSc3ccc(Cl)cc3)nc(C)n2)c1	nt	i	nt
CC1Oc2ccccc2N(Cc2ccccc2F)C1=O (stereo not given)	90	i	i
CCOC(=O)c1[nH]c2ccc(OC)cc2c1NC(=O)C(C)N1CCC2(CC1)OCCO2 (stereo not given)	i	i	nt
COc1ccc(N2CSC3=C(C#N)C(c4cccc(OC)c4OC)CC(=O)N3C2)cc1 (stereo not given)	75	i	i
NC(CO)C(=O)NNCc1ccc(O)c(O)c1O (stereo not given)	i	i	i
CC1Oc2ccccc2N(Cc2ccccc2Cl)C1=O (stereo not given)	i	i	nt
Cc1ccccc1OCC(O)Cn1c(SC(C)C)nc2c1c(=O)[nH]c(=O)n2C (stereo not given)	67	i	i
SMILES	HIV RNase H inh-1	RmlCD inh mix	HIV RNase H inh-2
Cc1ccccc1Cn1c(=O)n(Cc2ccco2)c(=O)c2ccccc21	i	i	nt
COc1ccc(Cn2nnc3c(=O)[nH]c(C(=O)NCCc4ccc(F)cc4)nc32)cc1OC	i	i	nt
O=C1NC(Cc2c[nH]c3ccccc23)C(=O)N1CCOc1ccccc1 (stereo not given)	i	i	nt
CCOC(=O)c1c(NC(=O)CNCCOC)sc2c1CCCC2	nt	i	nt
CC(=O)NC(=O)Nc1sc(=S)n(C)c1C	i	i	nt
CC(C)(C)c1ccc(OCCNC(=O)c2ncn[nH]2)cc1	nt	i	nt
Cc1cc(C)nc(/N=c2/ssnc2Cl)c1	84	i	i
c1ccc(CCc2nn3c(Cc4ccccc4)nnc3s2)cc1	90	i	i
CC(C)(C)[C@@H]1C=C(C(=O)Nc2ccccc2)O[C@H](OCc2ccc(CO)cc2)C1	nt	i	nt
COc1ccc(CN2[C@@H](CC(C)=O)c3cc(C(F)(F)F)ccc3S2(=O)=O)cc1	nt	i	nt
CCCC(=O)Nc1sc2c(c1C#N)CCCC2	i	i	nt
COC(=O)c1ccc2c(=O)n(Cc3ccco3)c(SCC(=O)Nc3ccccc3Cl)nc2c1	86	i	67
CC(=O)Nc1nc2nc(-c3ccccc3)cc(-c3ccccc3)n2n1	nt	i	nt
CC[C@H](C)/C=C(C)/C=C/C1=CC2=C(Cl)C(=O)[C@@](C)(OC(C)=O)C(=O)C2=CO1	nt	i	nt
CCc1ccccc1N1CSC2=C(C#N)C(c3ccccc3F)CC(=O)N2C1 (stereo not given)	89	i	59
CCn1c(=NC(=O)c2ccc(N3C(=O)CCC3=O)cc2)sc2c(OC)ccc(OC)c21	56	i	?
Cc1csc(-c2cnn(-c3ccccc3)c2NC(=O)c2cccc(C(F)(F)F)c2)n1	nt	i	nt
Cc1csc(NC(=O)CCSCCc2ccccn2)n1	nt	i	nt
S=c1nc(C2CC2)[nH]c2ccccc12	84	i	69
COCCNC(=O)c1c(N)sc2c1CCCC2	63	i	i
Cc1cccc(N2CSC3=C(C#N)C(c4ccc(C)o4)CC(=O)N3C2)c1 (stereo not given)	94	i	55
O=C1C(c2ccncc2)N(CCC2=CCCCC2)C(=O)CN1C1CCCCC1 (stereo not given)	i	i	nt
